# PubChem BioAssay (Tox21)
# Where “and” joins values, the source holds several entries; their conditions need not be identical. Equal values may be shown once. Records with an inconclusive call do not appear. Where a call stands in place of a potency, no number is given. A structure can be active in one record and inactive in another. Calls of active or inactive are those of the source. Unless noted, calls follow the shape of the dose curve; as a rule, active = well fitted curve in the direction sought with a large enough effect in the repeat runs; inconclusive = weak or mixed curves; inactive = no such curve, though single readings can be large; an effect the other way counts as inactive or inconclusive.
# Experiments:
# [1] = qHTS assay for small molecule agonists of the p53 signaling pathway (AID 651631; calls by dose curve; also: nearly all actives have a fitted effect of over 15% in size)
# Method in brief: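 Quantitative high-throughput format: 4,000 p53RE-bla HCT-116 cells/well, 5 h pre-incubation, 16 h compound exposure at 37 °C, 2 h room-temperature substrate step, fluorescence intensity measured.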
# [2] = qHTS assay for small molecules that induce genotoxicity in human embryonic kidney cells expressing luciferase-tagged ATAD5 - cell viability (AID 651634; calls by dose curve; also: nearly all actives have a fitted effect of over 25% in size; also: potency is read from the fitted curve at half-maximal effect)
# Method in brief: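 Here HEK293T cells with the ATAD5 luciferase reporter are incubated with test compounds for 15.5 hr, and cytotoxicity is then gauged by measuring protease activity in live cells using fluorescence.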
# [3] = qHTS assay for small molecule disruptors of the mitochondrial membrane potential (AID 720635); also: potency is read from the fitted curve at half-maximal effect
# Method in brief: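 HepG2 cells exposed to compound 1 hr at 37C, then Mito-MPS dye 30 min. Ratio read of aggregate (540/590 nm) versus monomer (490/535 nm) fluorescence.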
# [4] = qHTS assay to test for compound auto fluorescence at 590 nm (red) in HepG2 cells (AID 720674)
# Method in brief: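 Fluorescence at 590 nm emission following 540 nm excitation was recorded from HepG2 wells one hour after compound transfer, with DMSO-only wells as vehicle and Rose Bengal sodium equivalency as the scale.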
# [5] = qHTS assay to test for compound auto fluorescence at 535 nm (green) in HepG2 cells (AID 720675)
# [6] = qHTS assay to test for compound auto fluorescence at 460 nm (blue) in HEK293 cells (AID 720678)
# Method in brief: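 Auto fluorescence in the blue band was quantified as triamterene equivalency. HEK293 cells were seeded at 2,000/well, dosed after a 4-5 hr attachment, and kept overnight at 37C before the 405/460 nm reading.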
# [7] = qHTS assay to test for compound auto fluorescence at 535 nm (green) in HEK293 cells (AID 720680)
# [8] = qHTS assay to test for compound auto fluorescence at 460 nm (blue) in HEK293 cell free culture (AID 720681)
# Method in brief: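 Compounds were added to cell-free DMEM with 10% FBS and fluorescence read directly. The blue channel used 405 nm excitation and 460 nm emission, with triamterene as the reference fluorophore.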
# [9] = qHTS assay to test for compound auto fluorescence at 535 nm (green) in HEK293 cell free culture (AID 720682)
# Method in brief: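 Measurement is a direct plate read of green fluorescence (485 nm in, 535 nm out) after compound addition to serum-supplemented DMEM lacking cells, with fluorescein used to express intensities.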
# [10] = qHTS assay to test for compound auto fluorescence at 590 nm (red) in HEK293 cell free culture (AID 720683)
# Method in brief: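 Cell-free wells of DMEM with 10% FBS received compound, and intrinsic fluorescence was read at excitation/emission 540/590 nm. Values expressed as equivalence to Rose Bengal sodium.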
# [11] = qHTS assay to test for compound auto fluorescence at 590 nm (red) in HepG2 cell free culture (AID 720684)
# Method in brief: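 Rose Bengal sodium served as the reference for red signal. Test compounds were dispensed into serum-containing MEM (10% FBS) without cells, and plates were read at 540/590 nm.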
# [12] = qHTS assay to test for compound auto fluorescence at 460 nm (blue) in HepG2 cell free culture (AID 720685)
# Method in brief: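 Cell-free plates of MEM plus 10% FBS received 23 nL compound or DMSO vehicle; blue-channel (405/460 nm) intensity scored against triamterene as reference fluorophore.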
# [13] = qHTS assay to test for compound auto fluorescence at 535 nm (green) in HepG2 cell free culture (AID 720686)
# [14] = qHTS assay to test for compound auto fluorescence at 460 nm (blue) in HepG2 cells (AID 720687)
# Method in brief: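 HepG2 cells in MEM with 10% FBS, attached overnight at 37 C, were exposed to compound or DMSO for 1 hr at 37 C, 5% CO2. Blue fluorescence was read at 405/460 nm, with triamterene as reference fluorophore.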
# [15] = qHTS assay for small molecules that induce genotoxicity in human embryonic kidney cells expressing luciferase-tagged ATAD5 (AID 651632); also: nearly all actives have a fitted effect of over 15% in size
# Method in brief: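 DMSO vehicle served as the control. HEK293T reporter cells, 16 hr at 37C, then 30 min Amplite at room temperature; ATAD5 induction is measured as luciferase activity.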
# [16] = qHTS assay for small molecule agonists of the p53 signaling pathway - cell viability (AID 651633; calls by dose curve; also: nearly all actives have a fitted effect of over 30% in size; also: potency is read from the fitted curve at half-maximal effect)
# Method in brief: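 p53RE-bla cells were treated with compound for 16 hours at 37 C. Cytotoxicity was then measured as CellTiter-Glo luminescence after 30 min at room temperature.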
# [17] = qHTS assay for small molecule disruptors of the mitochondrial membrane potential - cell viability (AID 720634; calls by dose curve;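 also: human HepG2 liver cancer cells; nearly all actives have a fitted effect of over 20% in size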)
# Method in brief: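 Viability of HepG2 cells is scored from ATP content by luminescence; cells are exposed to compound for 1 hr at 37 C and 5% CO2, then dosed with m-MPI dye before the CellTiter-Glo reagent.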
# [18] = qHTS assay to test for compound auto fluorescence at 590 nm (red) in HEK293 cells (AID 720679)
# Method in brief: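 Autofluorescence equivalency to Rose Bengal sodium, 540/590nm, in HEK293 cells exposed overnight to 23 nL compound per well.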
# [19] = target: Glucocorticoid receptor (Homo sapiens) (UniProt P04150); test: qHTS assay to identify small molecule agonists of the glucocorticoid receptor (GR) signaling pathway (AID 720691; active = well fitted activation curve with a large enough effect in the signal ratio in the repeat runs, not every such curve was filed as active; the % refers to the signal ratio); settings: GR-bla HeLa, beta-lactamase reporter ratio, 18 h; activation: at 62.4 µM (top of the series)
# Glucocorticoid receptor (Homo sapiens), sequence (P04150 whole entry, looked up): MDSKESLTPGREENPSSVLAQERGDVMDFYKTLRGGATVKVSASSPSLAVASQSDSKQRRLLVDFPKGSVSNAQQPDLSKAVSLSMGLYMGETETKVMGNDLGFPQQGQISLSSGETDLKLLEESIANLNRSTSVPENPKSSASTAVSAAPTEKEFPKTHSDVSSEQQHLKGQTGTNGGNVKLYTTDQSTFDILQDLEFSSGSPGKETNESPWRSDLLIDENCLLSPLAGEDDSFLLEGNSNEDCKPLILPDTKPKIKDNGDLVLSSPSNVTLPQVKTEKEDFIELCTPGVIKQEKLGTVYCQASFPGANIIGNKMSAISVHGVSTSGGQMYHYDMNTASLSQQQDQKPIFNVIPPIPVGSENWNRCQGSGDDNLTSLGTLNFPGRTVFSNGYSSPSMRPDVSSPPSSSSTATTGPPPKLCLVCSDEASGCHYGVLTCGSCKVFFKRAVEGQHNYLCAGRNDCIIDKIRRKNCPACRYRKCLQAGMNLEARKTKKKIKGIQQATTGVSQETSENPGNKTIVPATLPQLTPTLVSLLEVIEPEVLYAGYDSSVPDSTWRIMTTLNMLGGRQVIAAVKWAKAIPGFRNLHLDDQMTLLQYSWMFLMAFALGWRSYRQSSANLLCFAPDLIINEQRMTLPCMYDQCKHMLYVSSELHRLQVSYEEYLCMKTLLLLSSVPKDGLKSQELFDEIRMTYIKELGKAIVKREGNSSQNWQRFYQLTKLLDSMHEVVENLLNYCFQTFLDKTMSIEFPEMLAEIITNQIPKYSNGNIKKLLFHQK
# Method in brief: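 Compounds in DMSO, alongside positive controls, were added to GR-bla HeLa reporter cells and incubated 18 h at 37 C; GRE-driven beta-lactamase was detected by fluorescence after 2 h with FRET substrate at room temperature.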
# [20] = target: Glucocorticoid receptor (Homo sapiens) (UniProt P04150); test: qHTS assay to identify small molecule antagonists of the glucocorticoid receptor (GR) signaling pathway (AID 720692; active = well fitted inhibition curve with a large enough effect in the signal ratio in the repeat runs, not every such curve was filed as active; the % refers to the signal ratio; also: potency is read from the fitted curve at half-maximal effect)
# Method in brief: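 In a 1536-well cell format, compounds were added 4 h after seeding GR-bla HeLa cells, together with dexamethasone at 5 nM final; reporter activity was measured by FRET-substrate fluorescence following 18 h at 37 C.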
SMILES,Potency [1],Potency [2],Potency [3],outcome [4],Potency [5],Potency [6],outcome [7],Potency [8],outcome [9],outcome [10],outcome [11],Potency [12],Potency [13],Potency [14],Potency [15],Potency [16],Potency [17],outcome [18],Potency [19],Potency [20]
O=C1C[C@@H]2OCC=C3CN4CC[C@]56c7ccccc7N1[C@H]5[C@H]2[C@H]3C[C@H]46,inactive,inactive,inactive,inactive,inactive,inactive,inactive,inactive,inactive,inactive,inactive,inactive,inactive,inactive,–,–,–,–,–,–
Oc1ccc([C@H]2CNCc3c2ccc(O)c3O)cc1O,–,inactive,inactive,inactive,inactive,inactive,inactive,inactive,inactive,inactive,inactive,inactive,inactive,inactive,inactive,inactive,inactive,–,–,–
CCC(OC(C)=O)C(CC(C)NC)(c1ccccc1)c1ccccc1 (configuration not stated),–,inactive,49 µM (active),–,inactive,–,inactive,inactive,inactive,inactive,inactive,inactive,inactive,inactive,inactive,69.2 µM (active),inactive,inactive,–,–
CCOP(=S)(NC(C)C)Oc1ccccc1C(=O)OC(C)C (configuration not stated),inactive,–,27.3 µM (active),inactive,inactive,–,inactive,inactive,inactive,inactive,inactive,inactive,inactive,inactive,–,inactive,–,inactive,inactive,–
Cc1ccn2nc(S(=O)(=O)Nc3c(F)cccc3F)nc2n1,–,inactive,–,inactive,inactive,inactive,inactive,inactive,inactive,inactive,inactive,inactive,inactive,inactive,inactive,inactive,inactive,inactive,–,–
BrCCCBr,–,inactive,inactive,inactive,inactive,inactive,inactive,inactive,inactive,inactive,inactive,inactive,inactive,inactive,inactive,inactive,inactive,inactive,inactive,inactive
CCCCc1ccccc1,–,inactive,inactive,inactive,inactive,inactive,inactive,inactive,inactive,inactive,inactive,inactive,inactive,inactive,inactive,inactive,inactive,inactive,inactive,inactive
CC(C)N(C(=O)CCl)c1ccccc1,–,27.3 µM (active) and 38.6 µM (active),inactive,inactive,inactive,–,inactive,inactive,inactive,inactive,inactive,inactive,inactive,inactive,inactive,inactive and 30.6 µM (active),inactive,inactive,–,24.5 µM (active)
O=S(=O)(NS(=O)(=O)C(F)(F)F)C(F)(F)F,–,inactive,–,inactive,inactive,inactive,inactive,inactive,inactive,inactive,inactive,inactive,inactive,inactive,inactive,inactive,inactive,inactive,–,–
